Inconclusive results are not listed. Active and inactive are the calls of the source. Unless noted, no stated cut-off is given here; in the data, active means percent of DMSO control GFP below about 86%; inactive means the rest, inconclusive results apart.

These results are taken from PubChem BioAssay.

Assay [1] in a line: rapamycin-like changes in RPL19A-GFP expression – cell-based, S. cerevisiae, multiplex flow cytometry, primary screen (AID 1862).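 Further: lower values mimic rapamycin by blocking the RPL19A rise seen in DMSO cells.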 As to conditions: S. cerevisiae RPL19A-GFP strain, flow cytometry fluorescence, 3 h; at 10 µM; stronger effect = lower value.
Assay [2] is described as follows: TOR pathway GLN3 branch reporter MEP2-GFP changes – S. cerevisiae, multiplex flow cytometry, primary screen (AID 1867;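 active means GFP response, as percent of the DMSO control, above the screen-wide mean plus 3 SD, about 139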;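 further: median GFP channel fluorescence of barcode-gated MEP2-GFP cells measured by flow cytometry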). The conditions noted are these: S. cerevisiae MEP2-GFP strain, 3 h, at 10 µM, stronger effect = higher value, 100% means same as DMSO wells.
A short description of assay [3]: TOR pathway RTG branch CIT2 reporter changes – S. cerevisiae, GFP fusion, multiplex flow cytometry, primary screen (AID 1870;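 active means percent response above a set limit, the screen-wide mean plus 3 SD, cut at about 130% in these data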;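 further: barcoded CIT2-GFP strain pooled with four other GFP strains with rapamycin as positive control; median GFP fluorescence per well over plate mean of DMSO wells so 100% = DMSO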). As to conditions: S. cerevisiae CIT2-GFP expression, 3 h, at 10 µM, stronger effect = higher value.
Assay [4] in a line: TOR pathway LAP4-GFP level changes – S. cerevisiae, multiplex flow cytometry, primary screen (AID 1873;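 active means GFP signal, as percent of the solvent control, above the screen mean plus 3 SD, about 149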). As to conditions: S. cerevisiae LAP4-GFP expression, 3 h, at 10 µM, stronger effect = higher value.
Assay [5] is described as follows: yeast AGP1-GFP level changes, GLN3 branch – cell-based, multiplex flow cytometry, S. cerevisiae, primary screen (AID 1887;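 active means GFP signal above the screen-wide mean plus 3 SD, that is over about 124.5% of the solvent control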;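 further: AGP1-GFP fusion strain of S. cerevisiae within a five-strain barcoded multiplex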). The conditions noted are these: 3 h, at 10 µM, stronger effect = higher value.
Assay [6] in a line: reduced mouse 2C T cell binding to pMHC/ICAM-1 vesicles – MLPCN validation set, flow cytometry, LFA-1/ICAM-1 modulator project, pilot screen (AID 2523;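 active means response below a set limit, under 55% cells CD8-positive and vesicle-bound, and CD8 cells' 90th-percentile brightness under 279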;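 on vesicle binding response: mean PE anti-B7-1 fluorescence of CD8+ cells relative to row control; 100% = QL9-loaded vesicles with DMSO vehicle in the same plate row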). As to conditions: 2C mouse CD8+ T cells, at 7 µM, stronger effect = lower value; double positive events: measured here: CD8+/vesicle+ event percentage.
Assay [7] deals with Integrin beta-1 (Homo sapiens) + Integrin alpha-4 (Homo sapiens) (UniProt P13612+P05556). Briefly: alpha4beta1 integrin LIBS antibody binding reduction – U937 cells, HUTS-21 mAb, flow cytometry, validation set, VLA-4 allosteric modulator project, pilot screen (AID 2674;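 active means inhibition above 50%, about 3 SD of the validation set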;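 further: antibody binding induced by the VLA-4 ligand LDV present at three times its Kd; 0% = LDV ligand with antibody and no compound and 100% = antibody without LDV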). The conditions noted are these: HUTS-21 LIBS mAb binding, at 6.7 µM, stronger effect = higher value, binding induced by LDV ligand.

The nature of assay [8]: calorie-restriction mimetic ROS inhibitors, yeast – validation compound set, pilot screen (AID 2706;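 active means superoxide response below 65% of plate, a cut near 3 SD across the whole screen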;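 further: yeast exposed to compound for one week at 30 degrees C before staining; 100% = mean of all compound wells on the same plate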). As to conditions: S. cerevisiae aging, superoxide DHE fluorescence; at 10 µM, stronger effect = lower value.
For assay [9], the target named is Beta-adrenergic receptor kinase 1 (Homo sapiens) (UniProt P25098). Briefly: GRK2 binders displacing RNA aptamer, biochemical, validation, human GRK2, bead flow cytometry (AID 488806;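 active means aptamer binding inhibition above 30%, about 3 SD of noise from non-fluorescent compounds; inactive means inhibition at or below 30%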). The conditions noted are these: bead-bound GRK2, FAM-aptamer displacement, at 10 µM, stronger effect = higher value.
Assay [10] has as its target AP-2 complex subunit beta (Homo sapiens) (UniProt P63010). Description: beta-arrestin/AP2 interaction blockers – biochemical, validation set, GST-AP2 beads, flow cytometry, pilot screen (AID 504541;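 active means inhibition above 54%, about 3 SD of non-fluorescent compounds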;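 further: AP2 carries R879A mutation and is captured from E. coli lysate; bead-bound FITC arrestin peptide fluorescence measuring arrestin peptide binding to AP2; 0% = DMSO wells and 100% = excess unlabeled arrestin peptide control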). As to conditions: FITC arrestin peptide, at 10 µM, stronger effect = higher value, AP2 beta2 appendage fragment, R879A mutant.
A short description of assay [11]: cytosolic pH regulators acting via V-ATPase – S. cerevisiae, pHLuorin, HTS validation (AID 504600; in the data active means response above about 15%;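 further: plate controls were DMSO for no effect and reference compound for full effect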). As to conditions: V-ATPase proton transport, at 10 µM, stronger effect = higher value.
The subject of assay [12] is anti-desmoglein-3 scFv antibody binding to human DSG3. Briefly: blockers of pathogenic pemphigus antibody–desmoglein-3 binding – biochemical, validation compound set, bead-based, flow cytometry, pilot screen (AID 588368;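 active means binding below the plate cutoff, the plate median minus 3 SD, with a reading above zero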;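 further: signal is the median channel fluorescence of bead-bound GFP antibody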). The conditions noted are these: Protein G beads, DSG3-Fc, scFv-GFP binding, at 10 µM, stronger effect = lower value.
A short description of assay [13]: Nile Red efflux blockade in pump-expressing yeast – validation compound set, multiplex, phenotypic, pilot screen (AID 588506;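 active means efflux inhibition above 0.42, the validation set average plus 4 SD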;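 further: Nile Red retained in cells so higher fluorescence means more efflux inhibition; 0 = negative control wells and 1 = enniatin B 25 µM full block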). The conditions noted are these: S. cerevisiae pump-expressing triplex, Nile Red efflux flow cytometry; at 10 µM; stronger effect = higher value; the pumps come from Candida albicans.
Assay [14] has as its target ATP-binding cassette sub-family B member 6 (Homo sapiens) (UniProt Q9NP58). Briefly: blockers of ABCB6-driven porphyrin uptake – K562-ABCB6 cells, flow cytometry, validation set, pilot screen (AID 588550;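 active means inhibition above the screen-wide mean plus 3 SD, about 51%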;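 further: 0% = DMSO wells and 100% = benzethonium chloride 70 µM positive control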). The conditions noted are these: K562-ABCB6 porphyrin accumulation, 1 h, at 10 µM, stronger effect = higher value.
A short description of assay [15]: AML differentiation inducers, ER-HoxA9 marrow cells – cell-based, GFP/MAC1 double positive, flow cytometry, validation set, primary screen (AID 588685;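 active means differentiation response of at least 50%, scaled between solvent and reference control, from cells with both markers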;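 further: compound exposure lasts four days before antibody staining and flow analysis; 0% = DMSO wells and 100% = 5 µM fulvestrant positive control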). The conditions noted are these: stronger effect = higher value, normalized: vehicle 0, fulvestrant 100.

Chain of Integrin beta-1 (Homo sapiens) + Integrin alpha-4 (Homo sapiens) (P05556 whole entry, looked up): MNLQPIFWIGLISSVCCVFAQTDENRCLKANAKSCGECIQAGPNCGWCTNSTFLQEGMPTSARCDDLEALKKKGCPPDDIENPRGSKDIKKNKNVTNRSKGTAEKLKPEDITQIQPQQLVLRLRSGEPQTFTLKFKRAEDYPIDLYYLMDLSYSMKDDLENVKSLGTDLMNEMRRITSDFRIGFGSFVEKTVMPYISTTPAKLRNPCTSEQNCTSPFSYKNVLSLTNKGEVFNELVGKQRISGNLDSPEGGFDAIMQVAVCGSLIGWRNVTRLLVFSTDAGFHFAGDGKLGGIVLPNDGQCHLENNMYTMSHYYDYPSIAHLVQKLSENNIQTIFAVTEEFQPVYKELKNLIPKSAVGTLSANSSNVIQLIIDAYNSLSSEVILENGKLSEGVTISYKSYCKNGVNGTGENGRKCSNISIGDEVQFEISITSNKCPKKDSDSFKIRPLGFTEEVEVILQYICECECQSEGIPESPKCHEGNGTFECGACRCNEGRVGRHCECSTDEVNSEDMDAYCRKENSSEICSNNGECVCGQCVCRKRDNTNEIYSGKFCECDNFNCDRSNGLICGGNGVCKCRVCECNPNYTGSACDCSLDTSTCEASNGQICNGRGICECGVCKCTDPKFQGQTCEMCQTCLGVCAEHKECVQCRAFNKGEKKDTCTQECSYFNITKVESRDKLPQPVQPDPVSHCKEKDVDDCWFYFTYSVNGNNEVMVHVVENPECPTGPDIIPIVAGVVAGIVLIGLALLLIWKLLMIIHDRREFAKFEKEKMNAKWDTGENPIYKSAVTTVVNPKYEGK
Chain of Integrin beta-1 (Homo sapiens) + Integrin alpha-4 (Homo sapiens) (P13612 whole entry, looked up): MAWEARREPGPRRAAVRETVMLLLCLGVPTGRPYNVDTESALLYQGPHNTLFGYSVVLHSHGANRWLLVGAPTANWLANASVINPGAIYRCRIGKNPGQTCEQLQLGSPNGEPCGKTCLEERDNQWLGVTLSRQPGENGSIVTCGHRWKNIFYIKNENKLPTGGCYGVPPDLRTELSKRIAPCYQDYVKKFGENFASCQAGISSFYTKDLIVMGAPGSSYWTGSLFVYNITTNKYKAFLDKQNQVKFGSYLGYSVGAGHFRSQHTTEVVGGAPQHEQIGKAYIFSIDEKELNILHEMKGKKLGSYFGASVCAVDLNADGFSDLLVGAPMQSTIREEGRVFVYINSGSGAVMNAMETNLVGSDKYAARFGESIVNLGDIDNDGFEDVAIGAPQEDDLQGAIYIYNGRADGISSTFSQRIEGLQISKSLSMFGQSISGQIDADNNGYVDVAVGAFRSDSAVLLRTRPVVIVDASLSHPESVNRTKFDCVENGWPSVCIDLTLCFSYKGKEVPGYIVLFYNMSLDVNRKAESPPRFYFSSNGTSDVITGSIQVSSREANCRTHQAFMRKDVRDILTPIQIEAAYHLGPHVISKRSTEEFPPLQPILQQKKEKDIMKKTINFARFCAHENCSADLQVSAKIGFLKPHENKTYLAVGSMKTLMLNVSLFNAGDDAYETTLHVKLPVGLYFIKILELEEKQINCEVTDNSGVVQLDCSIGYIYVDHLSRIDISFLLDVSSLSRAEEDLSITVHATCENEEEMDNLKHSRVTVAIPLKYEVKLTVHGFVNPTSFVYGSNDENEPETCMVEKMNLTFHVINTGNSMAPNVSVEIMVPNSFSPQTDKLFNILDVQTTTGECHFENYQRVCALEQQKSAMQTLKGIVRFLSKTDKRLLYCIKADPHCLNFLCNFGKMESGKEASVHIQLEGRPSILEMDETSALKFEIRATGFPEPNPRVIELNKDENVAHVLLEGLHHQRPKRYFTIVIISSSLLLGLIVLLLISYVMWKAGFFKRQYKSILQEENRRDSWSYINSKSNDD
Chain of Beta-adrenergic receptor kinase 1 (Homo sapiens) (P25098 whole entry, looked up): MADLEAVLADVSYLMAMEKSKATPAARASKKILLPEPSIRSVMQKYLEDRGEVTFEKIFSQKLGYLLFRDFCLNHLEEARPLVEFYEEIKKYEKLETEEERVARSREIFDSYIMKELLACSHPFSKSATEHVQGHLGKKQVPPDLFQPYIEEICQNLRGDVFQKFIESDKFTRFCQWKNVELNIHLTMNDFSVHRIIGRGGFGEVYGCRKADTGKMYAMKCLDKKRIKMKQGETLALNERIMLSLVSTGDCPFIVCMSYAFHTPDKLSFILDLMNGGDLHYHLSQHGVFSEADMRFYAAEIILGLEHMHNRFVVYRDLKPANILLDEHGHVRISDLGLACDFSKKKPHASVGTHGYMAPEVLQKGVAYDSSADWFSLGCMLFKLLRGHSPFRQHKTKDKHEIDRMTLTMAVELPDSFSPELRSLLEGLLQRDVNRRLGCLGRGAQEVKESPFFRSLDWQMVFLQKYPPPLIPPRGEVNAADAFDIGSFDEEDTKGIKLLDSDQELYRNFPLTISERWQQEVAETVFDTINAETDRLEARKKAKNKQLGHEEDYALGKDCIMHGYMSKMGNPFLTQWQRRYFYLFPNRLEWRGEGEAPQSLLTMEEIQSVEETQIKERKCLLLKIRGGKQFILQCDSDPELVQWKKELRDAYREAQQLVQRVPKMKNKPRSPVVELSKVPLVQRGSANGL
Chain of ATP-binding cassette sub-family B member 6 (Homo sapiens) (Q9NP58 whole entry, looked up): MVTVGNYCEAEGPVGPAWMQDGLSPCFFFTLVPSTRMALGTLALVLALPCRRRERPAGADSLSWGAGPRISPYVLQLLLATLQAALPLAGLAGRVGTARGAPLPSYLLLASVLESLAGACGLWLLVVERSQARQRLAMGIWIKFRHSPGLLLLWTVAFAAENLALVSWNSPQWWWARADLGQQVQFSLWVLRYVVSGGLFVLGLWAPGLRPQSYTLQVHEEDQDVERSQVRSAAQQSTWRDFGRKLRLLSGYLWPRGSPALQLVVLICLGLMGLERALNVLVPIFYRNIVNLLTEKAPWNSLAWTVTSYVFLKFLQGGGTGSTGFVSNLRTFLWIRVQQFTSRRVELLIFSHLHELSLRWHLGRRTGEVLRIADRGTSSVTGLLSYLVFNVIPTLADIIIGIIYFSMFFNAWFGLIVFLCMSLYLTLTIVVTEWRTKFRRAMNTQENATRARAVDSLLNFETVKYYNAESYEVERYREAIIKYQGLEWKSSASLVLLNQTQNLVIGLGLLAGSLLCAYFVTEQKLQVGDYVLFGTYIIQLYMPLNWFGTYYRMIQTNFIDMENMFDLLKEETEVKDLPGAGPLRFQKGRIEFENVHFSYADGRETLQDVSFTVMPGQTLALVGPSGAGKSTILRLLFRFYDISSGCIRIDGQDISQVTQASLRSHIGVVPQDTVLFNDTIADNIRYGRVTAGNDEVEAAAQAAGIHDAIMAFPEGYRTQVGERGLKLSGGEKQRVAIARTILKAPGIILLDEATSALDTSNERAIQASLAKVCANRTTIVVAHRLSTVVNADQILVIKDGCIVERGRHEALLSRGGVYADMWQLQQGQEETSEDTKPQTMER
Chain of AP-2 complex subunit beta (Homo sapiens) (P63010 whole entry, looked up, the tested form may be a part, one chain of several): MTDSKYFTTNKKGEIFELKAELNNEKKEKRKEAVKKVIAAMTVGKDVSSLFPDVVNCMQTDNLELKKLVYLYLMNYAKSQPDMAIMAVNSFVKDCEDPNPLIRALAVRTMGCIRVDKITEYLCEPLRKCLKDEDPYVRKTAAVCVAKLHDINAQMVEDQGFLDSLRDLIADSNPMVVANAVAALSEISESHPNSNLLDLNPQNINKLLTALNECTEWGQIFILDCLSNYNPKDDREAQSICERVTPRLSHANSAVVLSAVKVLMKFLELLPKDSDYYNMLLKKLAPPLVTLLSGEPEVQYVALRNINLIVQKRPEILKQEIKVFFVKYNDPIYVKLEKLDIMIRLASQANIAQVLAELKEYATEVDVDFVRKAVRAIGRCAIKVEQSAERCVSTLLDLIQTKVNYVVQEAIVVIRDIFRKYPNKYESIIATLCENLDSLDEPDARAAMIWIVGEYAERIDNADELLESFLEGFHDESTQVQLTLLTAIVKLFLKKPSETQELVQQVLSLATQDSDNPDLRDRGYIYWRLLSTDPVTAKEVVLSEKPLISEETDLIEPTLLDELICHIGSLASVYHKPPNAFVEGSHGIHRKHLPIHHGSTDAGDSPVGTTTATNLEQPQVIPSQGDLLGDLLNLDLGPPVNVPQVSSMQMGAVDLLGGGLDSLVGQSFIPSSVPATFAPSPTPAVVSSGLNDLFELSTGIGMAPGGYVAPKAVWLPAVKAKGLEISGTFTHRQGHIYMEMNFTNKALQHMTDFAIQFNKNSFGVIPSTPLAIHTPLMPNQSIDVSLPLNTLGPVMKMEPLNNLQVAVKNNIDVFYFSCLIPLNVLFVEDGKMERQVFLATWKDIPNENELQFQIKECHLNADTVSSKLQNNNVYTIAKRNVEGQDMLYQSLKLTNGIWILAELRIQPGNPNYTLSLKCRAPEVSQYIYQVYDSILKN

On to `Cc1oc2cc(O)ccc2c(=O)c1Oc1ccccc1Br`, for which the percent of DMSO control GFP in assay [1] is 96.9% (inactive). The values for the GFP response vs DMSO in assay [2] and in assay [4] were 108% (inactive) and 102% (inactive), respectively. Besides, the percent response of DMSO control in [3] was 93% (inactive). In addition, the GFP response, % of DMSO in assay [5] was 98.1% (inactive). The compound also came in with a double positive events in assay [6] of 54.8%. The vesicle binding response in [6] is 172% (inactive). The inhibition in [7] is -12.4% (inactive); in [10], 4.89% (inactive); in assay [14] it was 9% (inactive). Further, in assay [8], the superoxide response (% of plate) was 101% (inactive). Moreover, in assay [9], the aptamer binding inhibition is 6% (inactive). Besides, in assay [11], the response is 1.47% (inactive). In assay [12], the binding (% of control) is 102% (inactive). Moreover, in assay [13], the efflux inhibition (fraction of control) is -0.31 (inactive). Further, in assay [15], the differentiation response was -13.1% (inactive).
For the compound `CCS(=O)(=O)CCn1c([N+](=O)[O-])cnc1C`, in assay [1], the percent of DMSO control GFP is 96.4% (inactive). Also, the GFP response vs DMSO in assay [2] was 106% (inactive); in [4], 94.3% (inactive). The percent response of DMSO control in assay [3] was 95.9% (inactive). Also, in assay [5], the GFP response, % of DMSO is 97.8% (inactive). In assay [6], this compound yielded a double positive events of 47.3%. For the same compound, the vesicle binding response in assay [6] was 136% (inactive). Besides, the figures for the inhibition in [7], in assay [10] and in assay [14] were 12.8% (inactive), -4.86% (inactive) and 4% (inactive), respectively. Also, the superoxide response (% of plate) in assay [8] is 108% (inactive). Also, the aptamer binding inhibition in assay [9] was 8% (inactive). For the same compound, the response in assay [11] is 5.33% (inactive). The binding (% of control) in [12] was 99.1% (inactive). The efflux inhibition (fraction of control) in assay [13] is 0.18 (inactive). The differentiation response in [15] is -5.05% (inactive).
For the compound `CC(=O)O[C@H]1C(=O)[C@@]2(C)[C@H]([C@H](OC(=O)c3ccccc3)[C@]3(O)C[C@H](OC(=O)[C@H](O)C(NC(=O)c4ccccc4)c4ccccc4)C(C)=C1C3(C)C)[C@]1(OC(C)=O)CO[C@@H]1C[C@@H]2O` (stereo not given in full), the percent of DMSO control GFP in [1] was 106% (inactive). For the same compound, the results for the GFP response vs DMSO in assay [2] and in [4] were 99.9% (inactive) and 90.3% (inactive), respectively. Moreover, the percent response of DMSO control in assay [3] was 103% (inactive). In assay [5], the GFP response, % of DMSO is 97.3% (inactive). This compound also yielded a double positive events in [6] of 55.6%. Also, in assay [6], the vesicle binding response is 162% (inactive). In addition, the inhibition in assay [7] is 5.36% (inactive); in [10] it was 2.22% (inactive); in assay [14], 7% (inactive). The superoxide response (% of plate) in [8] was 99% (inactive). The aptamer binding inhibition in assay [9] was 3% (inactive). Further, the response in assay [11] was -2.34% (inactive). Besides, the binding (% of control) in [12] is 94.6% (inactive). Moreover, in assay [13], the efflux inhibition (fraction of control) was 0.63 (active). Also, the differentiation response in assay [15] was 9.49% (inactive).
Regarding `C[N+]12CCC(CC1)C(OC(=O)C(O)(c1ccccc1)c1ccccc1)C2` (stereo not given), in assay [1], the percent of DMSO control GFP is 96.8% (inactive). Also, the GFP response vs DMSO in assay [2] was 96.9% (inactive); in assay [4], 100% (inactive). Further, the percent response of DMSO control in assay [3] was 99.8% (inactive). The GFP response, % of DMSO in [5] is 95.8% (inactive). In addition, the double positive events in [6] is 60.6%. In assay [6], the vesicle binding response is 211% (inactive). Further, the figures for the inhibition in assay [7], in assay [10] and in assay [14] were 2.56% (inactive), -2.25% (inactive) and 10% (inactive), respectively. Also, in assay [8], the superoxide response (% of plate) was 104% (inactive). The aptamer binding inhibition in assay [9] was -2% (inactive). In addition, in [11], the response was 2.36% (inactive). In assay [12], the binding (% of control) is 102% (inactive). In addition, in assay [13], the efflux inhibition (fraction of control) was -0.35 (inactive). In addition, the differentiation response in assay [15] was -21.2% (inactive).
As to `CCN(Cc1ccncc1)Cc1nc(Cc2ccccc2Cl)no1`, the percent of DMSO control GFP in assay [1] is 95.8% (inactive). Further, the GFP response vs DMSO in assay [2] is 98.9% (inactive); in [4] it was 95.4% (inactive). For the same compound, in assay [3], the percent response of DMSO control is 102% (inactive). For the same compound, the GFP response, % of DMSO in assay [5] is 94.2% (inactive). For the same compound, in [6], the double positive events amounted to 53.4%. Besides, the vesicle binding response in assay [6] was 164% (inactive). Besides, the inhibition in [7] is -12.4% (inactive); in [10], 8.49% (inactive); in assay [14] it was 7% (inactive). The superoxide response (% of plate) in [8] is 111% (inactive). The aptamer binding inhibition in assay [9] was 2% (inactive). Further, the response in assay [11] is 2.76% (inactive). In addition, the binding (% of control) in assay [12] is 101% (inactive). For the same compound, in assay [13], the efflux inhibition (fraction of control) was 0.25 (inactive). Further, the differentiation response in assay [15] is -27.6% (inactive).
